From a collection of fitness landscapes (doi:10.1016/j.celrep.2020.107928)
Whole data set: some 81,000 sequences, median “one-hybrid fitness for binding NBS DNA” near -0.1, cut for the highest 2% near 0.36. The sample as a whole holds a higher share of the highest values than the screen did.

B1: Caulobacter ParB omega fusion; a variant is named by its letters at X, in order, B8GW30 (parent)
chain: MESVVVGEPGMSEGRRGLGRGLSALLGEVDAAPAQAPGEQLGGSREAPIEILQRNPDQPRRTFREEDLEDLSNSIREKGVLQPILVRPSPDTAGEYQIVAGERAWRAAQRAGLKTVPIMVRELDDLAVLEIGIIENVQRADLNVLEEALSYKVLMEKFERTQENIAQTIGKSXSHVANXMRLLXLPDEVQSYLVSGELTAXHARAIAAAADPVALAKQIIEGGLSVRETEALARKAPNLSAGKSKGGRPPRVKDTDTQALESDLSSVLGLDVSIDHRGSTGTLTITYATLEQLDDLCNRLTRGI

Variants of: B1
Experiment: one-hybrid fitness for binding NBS DNA (the Noc-binding site; scaled: cognate 1, non-cognate 0); higher = stronger binding
Conditions: with NBS DNA site
Procedure, shortened: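 The reporter was HIS3, with the binding site 19 bp from the promoter, in E. coli USO used for bacterial one-hybrid selection of Caulobacter ParB libraries with four specificity codons randomised. Growth was on M9 lacking histidine, with 0.1 mM IPTG and 5 mM 3-AT, for 48 hours at 37°C. Illumina sequencing covered plasmids before and after selection; three replicate libraries were pooled and variants with under 10 reads dropped. A fitness score is the log change in variant-to-wild-type read ratio, rescaled to the cognate and non-cognate references.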

one-hybrid fitness for binding NBS DNA, 0.525:
QAGR

one-hybrid fitness for binding NBS DNA, 0.351:
QSKQ

one-hybrid fitness for binding NBS DNA, 0.397:
RPVQ

one-hybrid fitness for binding NBS DNA, 0.405:
QRKF

one-hybrid fitness for binding NBS DNA, 0.973:
QARR

one-hybrid fitness for binding NBS DNA, 0.429:
RVTR

one-hybrid fitness for binding NBS DNA, 0.344:
RKYA

one-hybrid fitness for binding NBS DNA, 0.268:
RTYA

one-hybrid fitness for binding NBS DNA, 0.409:
RMRA

one-hybrid fitness for binding NBS DNA, 0.571:
RRVA

one-hybrid fitness for binding NBS DNA, 0.547:
KRVT

one-hybrid fitness for binding NBS DNA, 0.446:
RTRA

one-hybrid fitness for binding NBS DNA, 0.214:
RQKN

one-hybrid fitness for binding NBS DNA, 0.414:
MARR

one-hybrid fitness for binding NBS DNA, 0.376:
RQKH

one-hybrid fitness for binding NBS DNA, 0.317:
RSRA

one-hybrid fitness for binding NBS DNA, 0.534:
QCNS

one-hybrid fitness for binding NBS DNA, 0.598:
QPVQ

one-hybrid fitness for binding NBS DNA, 0.291:
QSVQ

one-hybrid fitness for binding NBS DNA, 0.23:
QARD

one-hybrid fitness for binding NBS DNA, 0.464:
QAYR

one-hybrid fitness for binding NBS DNA, 0.241:
RRDQ

one-hybrid fitness for binding NBS DNA, 0.273:
QSNH

one-hybrid fitness for binding NBS DNA, 0.436:
RRKQ

one-hybrid fitness for binding NBS DNA, 0.215:
RCVQ

one-hybrid fitness for binding NBS DNA, 0.401:
RRRQ

one-hybrid fitness for binding NBS DNA, 0.449:
RVTT

one-hybrid fitness for binding NBS DNA, 0.29:
QSKF

one-hybrid fitness for binding NBS DNA, 0.421:
QSNS

one-hybrid fitness for binding NBS DNA, 0.45:
RKRA

one-hybrid fitness for binding NBS DNA, 0.511:
QRVQ

one-hybrid fitness for binding NBS DNA, 0.581:
RQKS

one-hybrid fitness for binding NBS DNA, 0.254:
RCKQ

one-hybrid fitness for binding NBS DNA, 0.308:
QAIR

one-hybrid fitness for binding NBS DNA, 0.458:
QMNS

one-hybrid fitness for binding NBS DNA, 0.207:
RRYQ

one-hybrid fitness for binding NBS DNA, 0.66:
KRKT

one-hybrid fitness for binding NBS DNA, 0.419:
QHNS

one-hybrid fitness for binding NBS DNA, 0.385:
QLNS

one-hybrid fitness for binding NBS DNA, 0.492:
QRKQ

one-hybrid fitness for binding NBS DNA, 0.387:
QCKF

one-hybrid fitness for binding NBS DNA, 0.541:
QAHR

one-hybrid fitness for binding NBS DNA, 0.277:
RKKV

one-hybrid fitness for binding NBS DNA, 0.43:
QTKF

one-hybrid fitness for binding NBS DNA, 0.381:
RQKC

one-hybrid fitness for binding NBS DNA, 0.275:
QAPR

one-hybrid fitness for binding NBS DNA, 0.367:
RYRA

one-hybrid fitness for binding NBS DNA, 0.392:
QANS
RVTS

one-hybrid fitness for binding NBS DNA, ≤ 0.2:
VKTS
LYFR
CLSP
QWKS
SAIE
RSVA
RCVA
SFPF
CLCS
HDRG
PCMM
QHNN
QSDS
QMNP
QANP
QMDS
QADS
QHDS
KNIF
WQYS
YNRS
VAGY
ITFA
TSRF
KQID
QPNS
QLNP
QLDS
CAVL
QPKQ
QRPQ
QWKF
LTYT
THMS
QFPN
GTPY
EAGR
MHRT
RVTY
RVTP
RVTN
RVTD
RVTM
RVTH
LTHY
RNVL
GFEG
DLLN
QAGD
QAGH
MAYR
QAHD
MARN
QAHQ
PHID
SLRF
CMGR
NAWR
STPW
CRAL
FGKT
GADW
KKET
MDLY
AKDS
LERS
RKVQ
RSKQ
RFVQ
RSVQ
GWHC
VAYS
MTCD
DSMI
KMGG
CFTM
YTCL
NNIR
LTMG
YGMS
RDGN
AVNT
WVRG
LRPM
KTIT
DVIS
LRVF
QRVF
QPKF
QTVF
QTLF
QRPF
ASVE
QMSV
QFMT
SSYL
ETES
VVRC
HHPQ
VVGI
EYWD
RTDA
RPRA
RYDA
RMDA
RYYA
RMYA
GMVG
QAEN
LNQS
QLYL
PLQD
RKDA
LPLA
AQDR
LIAK
RQKD
RQVH
RQYC
RQVC
RQKP
PEWV
NNCS
ASVF
CPDH
EDYG
PTEW
LKYT
VKLR
WHHR
CGEV
PNVE
WVQL
KCVT
KPVT
KPKT
CLTC
AGTG
LNTG
GMVQ

one-hybrid fitness for binding NBS DNA, 0.329:
QINS

one-hybrid fitness for binding NBS DNA, 0.242:
RVIR

one-hybrid fitness for binding NBS DNA, 0.422:
RCRA

one-hybrid fitness for binding NBS DNA, 0.24:
QARP

one-hybrid fitness for binding NBS DNA, 0.428:
RRVQ

one-hybrid fitness for binding NBS DNA, 0.212:
KCKT
